In all, about 13,000 compounds went through this assay and about 3,200 (25%) showed an effect of 50% or more. Some of the results follow.

We go through 64 compounds from publication PMC4552634, “A New Set of Chemical Starting Points with Plasmodium falciparum Transmission-Blocking Potential for Antimalarial Drug Discovery” (PLoS ONE, 2015).

This test relates to P. falciparum stage V gametocytes. Details: BacTiter-Glo ATP luminescence viability of purified stage V gametocytes in 384-well plates, per cent inhibition versus DMSO. The settings on record: 48 h, 5 µM; inhibitor.
With `O=C(CC(=O)C(F)(F)F)c1ccccc1[N+](=O)[O-]` [TCMDC-125884], the “% Inhibition” value is on record as 22.33%.
`CN1CCN(c2ccnc3ccc(NC(=O)Nc4ccc(Cl)cc4)cc23)CC1` [TCMDC-139322]: the “% Inhibition” value was found to be 28.3%.
Take `Cc1cccc2nc(-c3cccc(-c4ccc(CN5CCC(C(N)=O)CC5)cc4)c3)[nH]c12.O=C(O)C(F)(F)F` [TCMDC-132697]: the “% Inhibition” value is recorded as 21.78%.
As to `COc1ccc(Nc2nc(N3CCCC3)c3ccccc3n2)cc1.Cl` [TCMDC-124381], the “% Inhibition” value was -67.29%.
Under `N#Cc1ccc(NC(=O)Nc2ccc(OC(F)(F)F)cc2)cc1` [TCMDC-123773] stands 69.14%; under `Cc1cccc(S(=O)(=O)Nc2cccc(CCN3CCC(N4CCCCC4)CC3)c2)c1` [TCMDC-134087], 26.17%.
On to `COc1cc(F)c2ncc(Cl)c(CCN3CCC(NCc4ccc5c(n4)NC(=O)CS5)CC3)c2c1` [TCMDC-134318], for which the “% Inhibition” value stood at 94.95%.
For the compound `c1ccc([C@H]2CN3CCSC3=N2)cc1` [TCMDC-125847], the “% Inhibition” value is 1.326%.
For `COc1ccc(C2=CCN(c3ccc(Cl)c(Cl)c3)C2=O)cc1OCCN1CCCCC1` [TCMDC-138795], the “% Inhibition” value is given as 24.05%.
Under `COc1ccc2nccc([C@@H](O)CN3CCC(NS(=O)(=O)c4cc(Br)c(Br)s4)CC3)c2c1` [TCMDC-141306] stands 29.28%.
In the case of `CN(c1ccc2c(c1)nc(Nc1cc(C(C)(C)C)on1)n2C)c1ccnc(Nc2ccc(CS(C)(=O)=O)cc2)n1` [TCMDC-141892], the “% Inhibition” value was -9.766%.
Take `O=c1cc(NCCCNCc2ccc(Cl)c(Cl)c2)[nH]c2cc(Cl)ccc12` [TCMDC-139401]: the “% Inhibition” value is reported as 50.55%.
Take `Cc1cc(Nc2cc(Cl)cc(Cl)c2)nc(N)n1` [TCMDC-123780]: the “% Inhibition” value stood at 13.41%.
Under `COc1ccc(NC(=O)Nc2ccc(-c3ccccc3)cc2Cl)cc1N1CCN(C)CC1` [TCMDC-139137] stands -40.38%; under `CN1CCN(Cc2ccc(-c3ccc4c(Nc5ccc(Oc6ccccc6)cc5)ccnc4c3)o2)CC1` [TCMDC-138402], 53.53%.
With `Cc1c(C(=O)Nc2cc(Sc3ccc(F)cc3)cc([N+](=O)[O-])c2)sc2ncn(Cc3ccccc3F)c(=O)c12` [TCMDC-125703], the “% Inhibition” value is recorded as 1.963%.
For `O=C(Nc1ccc(C(=O)Oc2ccc3ccccc3c2)cc1)N[C@@H](Cc1ccc(O)cc1)C(=O)NC1CCN(Cc2ccc(O)cc2)C1` (stereo partly shown) [TCMDC-135358] the value was -34.98%; for `CN(Cc1cccc(O)c1)C1CCN(c2cc(NC(=O)c3cccc(F)c3)ccn2)CC1` [TCMDC-134962], -30.72%.
Under `CCCN(Cc1nnc(-c2cccs2)o1)C(=O)CSc1nnnn1-c1ccc(C)c(C)c1` [TCMDC-125240] stands 7.835%; under `CN(CCNCc1ccc(-c2cccc(-c3nc4ccccc4[nH]3)c2)cc1)S(C)(=O)=O.O=C(O)C(F)(F)F` [TCMDC-132561], 23.76%; under `Cc1cccc(N2CCN(C3CCC(NC(=O)c4cc5ccccc5[nH]4)CC3)CC2)c1C` (stereo not shown) [TCMDC-132891], -4.538%.
With `Cc1ccc(Nc2ccnc3ccc(C(F)(F)F)cc23)cc1O` [TCMDC-138307], the “% Inhibition” value is -31.91%.
`CC1CCC2(CC1)NC(N)=NC(=N)N2OCCCCCCCCO` (stereo not shown) [TCMDC-131600]: the “% Inhibition” value was 80.95%.
For the compound `O=S(=O)(c1cc(Cl)c(Cl)cc1Cl)N1CCCCC(c2ccc(C(F)(F)F)cc2)=N1` [TCMDC-134542], the “% Inhibition” value is listed as -0.152%.
For `CC(Nc1ccnc2cc(Cl)ccc12)c1ccc(S(N)(=O)=O)cc1` (stereo not shown) [TCMDC-125107] the value was 16.92%; for `Cn1nc(C(F)(F)F)c(-c2ccc(F)cc2)c1NC(=O)Nc1ccc(F)cc1` [TCMDC-124506], 65.51%; for `Cc1ccc(C)c(NC(=O)NC2CCN(c3ccnc(Nc4ccc(F)cc4)n3)C2)c1` (stereo not drawn) [TCMDC-133601], -9.129%.
Under `CCN1CCC(N(Cc2ccc(-c3ccc(C(F)(F)F)cc3)cc2)C(=O)Cn2c(CCc3cccc(F)c3F)nc(=O)c3ccccc32)CC1` [TCMDC-141048] stands 116.3%.
As for `CC1CCCCN1CCCNc1ncc2c(-c3ccc(NC(=O)Nc4cc(C(F)(F)F)ccc4F)c(F)c3)nn(C)c2n1` (stereo not shown) [TCMDC-141608], the “% Inhibition” value came out at 97.41%.
For `CCN(CC)CCN(Cc1ccc(-c2ccc(C(F)(F)F)cc2)cc1)C(=O)c1c[nH]c2ccc(Br)cc12` [TCMDC-141557], the “% Inhibition” value stood at 106.7%.
On to `O=C(NCc1cccc(Br)c1)c1ccc(CNC2CCN(Cc3ccccc3)CC2)cc1` [TCMDC-140788], for which the “% Inhibition” value was 24.75%.
Under `CC(=O)N(C)C1CCN(Cc2cccc(-c3ccc(-c4nc5cc(F)ccc5[nH]4)cc3)c2)C1.O=C(O)C(F)(F)F` (stereo not drawn) [TCMDC-133894] stands 26.71%.
For `Cc1[nH]c(C)c(-c2ccc(CCc3ccc(F)cc3F)cc2)c(=O)c1Cl` [TCMDC-135462] the value was 72.17%; for `Cl.Oc1ccc(Nc2nc(NCC3CCCO3)c3ccccc3n2)cc1` (stereo not shown) [TCMDC-123730], 79.07%; for `O=[N+]([O-])c1cccc(CNC2CCN(Cc3ccc4ccccc4c3)CC2)c1` [TCMDC-141202], 96.08%.
Under `CCCCN1CCN(CCCCNc2c3ccccc3nc3ccccc23)CC1` [TCMDC-137569] stands 97.88%; under `Cc1cccc2[nH]c(-c3cccc(-c4ccc(NC(=O)C5CC(=O)Nc6ccccc65)cc4)c3)nc12` (stereo not drawn) [TCMDC-137098], -77.35%.
For `N#Cc1c(-c2ccccc2)cn2c1[nH]c(=O)c1ccccc12` [TCMDC-124997], the “% Inhibition” value was 14.43%.
Consider `O=C(Nc1ccccc1)c1ccc(N2CCC(COc3cccc(C(F)(F)F)c3)CC2)nc1` [TCMDC-134507], for which the “% Inhibition” value is -9.482%.
In the case of `Clc1cc(Nc2ccnc3ccc(Br)cc23)ccc1Oc1ccc2ccccc2c1Cl` [TCMDC-124239], the “% Inhibition” value is 37.87%.
Under `O=C(Cc1cnc[nH]1)Nc1cccc(-c2cccc(-c3nc4ccccc4[nH]3)c2)c1` [TCMDC-136940] stands -12.56%.
For `CS(=O)(=O)N(CC(O)Cn1c2ccc(Cl)cc2c2cc(Cl)ccc21)c1ccccc1` (stereo not shown) [TCMDC-124039], the “% Inhibition” value is on record as 35.36%.
For `Cc1cccc2nc(-c3cccc(-c4cccc(C(=O)NCCc5cn(C)cn5)c4)c3)[nH]c12` [TCMDC-132494], the “% Inhibition” value is -97.59%.
Under `COc1cc2ncnc(Nc3ccc4nc(Cc5ccccc5)[nH]c4c3)c2cc1OC` [TCMDC-137180] stands -12.69%; under `COc1ccc(CN(C)Cc2ccc(NC(=O)c3cccc4c(=O)c5cccc(C)c5[nH]c34)cc2)cc1OC` [TCMDC-131852], 2.818%; under `COC(=O)c1ccc(CC(C)NCC(O)c2cccc(C(F)(F)F)c2)cc1F` (stereo not shown) [TCMDC-131519], 6.156%.
For `CC1(C)N=C(N)N=C(N)N1c1cccc(C(F)(F)F)c1` [TCMDC-124504], the “% Inhibition” value is reported as -28.24%.
Under `CN(Cc1cccc(O)c1)C1CCN(c2cc(NC(=O)c3ccc(F)cc3)ccn2)CC1` [TCMDC-134965] stands -26.89%; under `N#Cc1ccc(N(CCCO)Cc2ccccc2C(F)(F)F)cc1C(F)(F)F` [TCMDC-134689], 3.655%; under `COc1ccc(-c2nc(NC(=O)CS(=O)(=O)c3ccc(OC)cc3)sc2C)cc1` [TCMDC-125152], -0.7393%.
As for `COc1cc(F)c2ncc(Cl)c(CCN3CCC(NCc4ccc5c(c4)NC(=O)CO5)CC3)c2c1` [TCMDC-135623], the “% Inhibition” value is 24.82%.
Turning to `Cc1nc(-c2cccc(Nc3ccnc4cc(-c5nccs5)ccc34)c2)no1` [TCMDC-138334], the “% Inhibition” value is given as 113.3%.
In the case of `COc1cc2ncnc(Nc3ccc(OCc4ccccc4Br)c(OC)c3)c2cc1OC` [TCMDC-131915], the “% Inhibition” value was -3.642%.
For `O=C(Cc1ccccc1)NC1(c2ccccc2)CCN(CCc2c[nH]c3ccc(F)cc23)CC1` [TCMDC-131991] the value was 26.26%.
Under `Cc1[nH]c(C)c(-c2ccc(-c3ccc(OCC(F)(F)F)cc3)nc2)c(=O)c1Cl` [TCMDC-132306] stands 43.23%; under `CCCCCN1CCC(NS(=O)(=O)c2cccc(C(=O)Nc3ccc(C(F)(F)F)cc3)c2)C1` (stereo not shown) [TCMDC-132486], -23.98%.
For the compound `Cc1cccc2[nH]c(-c3ccc(-c4ccc(NC(=O)Nc5ccc(Cl)cc5)cc4)cc3)nc12` [TCMDC-133184], the “% Inhibition” value is -26.89%.
Regarding `COc1cc(NC(=O)c2cc([N+](=O)[O-])ccc2NC(=O)CNC2CCCCC2C)cc(OC)c1` (stereo not shown) [TCMDC-125301], the “% Inhibition” value stood at -14.04%.
`COc1cccc(-c2nn(C)c3sc(C(=O)Nc4cccnc4)cc23)c1` [TCMDC-123584]: the “% Inhibition” value stood at -55.35%.
Turning to `Cc1ccc(CN=C(N)NC(=O)c2nc(Cl)c(NCc3ccc(Cl)cc3)nc2N)c(C)c1` [TCMDC-138938], the “% Inhibition” value was 26.05%.
Consider `N#CCCn1nc(-c2ccc(Cl)cc2)c2c(c1=O)CCCC2` [TCMDC-123668], for which the “% Inhibition” value came out at -3.378%.
Turning to `CC(C)CCCC(C)(C)NC[C@@H](O)[C@H](Cc1ccccc1)NC(=O)c1cc(NC(C)C)cc(N2CCCCS2(=O)=O)c1F` [TCMDC-135540], the “% Inhibition” value amounted to 50.35%.
For `CC1CN(Cc2ccc(-c3cccc(-c4nc5ccc(F)cc5[nH]4)c3)cc2)CC(C)O1` (stereo not shown) [TCMDC-133813] the value was -17.46%; for `COc1ccc(-c2cc(C(=O)Nc3ccc(CCCN(C)Cc4ccc(OC)c(OC)c4)cc3)c3ccccc3n2)cc1` [TCMDC-131848], 47.44%.
